Results reported in PubChem BioAssay (NCI).
Compounds without any hit were thinned out: in the full panel of roughly 79,000, 15% have a hit. Values without a mark were called inactive. Calls of active or inactive are those of the source. Cut-off read from the data, not from the text of the source: active = growth inhibition above about 70%; inactive = the rest.

Experiments:
[1] = NCI Yeast Anticancer Drug Screen. Data for the rad50 strain (AID 155);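 note: 0% = growth of vehicle-only cultures of the same strain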; conditions: S. cerevisiae rad50 strain growth inhibition, active compounds read high
Method in brief: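 Readout: growth inhibition relative to vehicle-treated cultures. Compound exposure was carried out in a genetically defined yeast strain deficient in DNA damage repair.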

[2] = NCI Yeast Anticancer Drug Screen. Data for the mec2-1 strain (AID 157); conditions: S. cerevisiae mec2-1 strain, active compounds read high
Method in brief: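 Yeast mec2-1 mutant treated with compound. Readout: growth inhibition vs vehicle controls.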

[3] = NCI Yeast Anticancer Drug Screen. Data for the sgs1 mgt1 strain (AID 161);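 note: 0% = growth of cultures given vehicle only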; conditions: S. cerevisiae sgs1 mgt1 strain, active compounds read high
Method in brief: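 Inhibition of yeast growth, normalised to vehicle-treated controls, is reported for a strain bearing genetic alterations in DNA damage repair.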

[4] = NCI Yeast Anticancer Drug Screen. Data for the cln2 rad14 strain (AID 165);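 note: 0% = growth equal to vehicle treated cultures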; conditions: S. cerevisiae cln2 rad14 strain, active compounds read high
Method in brief: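 cln2 rad14 yeast strain; compound exposure; growth inhibition read vs vehicle controls.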

[5] = NCI Yeast Anticancer Drug Screen. Data for the bub3 strain (AID 167); conditions: S. cerevisiae bub3 mutant strain, active compounds read high
Method in brief: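 Readout: yeast growth inhibition, expressed relative to vehicle-only wells. The test organism is a mutant strain from a panel with lesions in DNA repair or checkpoint genes.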

[6] = NCI Yeast Anticancer Drug Screen. Data for the mlh1 rad18 strain (AID 175); conditions: S. cerevisiae mlh1 rad18 strain growth inhibition, active compounds read high
Method in brief: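 Yeast w/ defined DNA-repair lesions; compound exposure; growth vs vehicle controls → % inhibition.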

[7] = at 5.0 µM (retest, dose inferred, filed as 0.5)
[8] = at 50.0 µM (retest, dose inferred, filed as 5.0)

| Compound | growth inhibition [1, 7] [%] | growth inhibition [1, 8] | growth inhibition ([1]; at 50.0 µM) | growth inhibition [2, 7] [%] | growth inhibition [2, 8] | growth inhibition ([2]; at 50.0 µM) | growth inhibition [3, 7] [%] | growth inhibition [3, 8] | growth inhibition ([3]; at 50.0 µM) | growth inhibition [4, 7] [%] | growth inhibition [4, 8] | growth inhibition ([4]; at 50.0 µM) | growth inhibition [5, 7] [%] | growth inhibition [5, 8] | growth inhibition ([5]; at 50.0 µM) | growth inhibition [6, 7] [%] | growth inhibition [6, 8] | growth inhibition ([6]; at 50.0 µM) |
| --- | --- | --- | --- | --- | --- | --- | --- | --- | --- | --- | --- | --- | --- | --- | --- | --- | --- | --- |
| C[C@]12CCC3[C@@H](CC[C@@H]4c5nonc5CC[C@]34C)C1CCC(=O)N2 (stereo partly specified) | 10 | 24% | 50.1% | 5 | 17% | -4.95% | 11 | 27% | 51.5% | 7 | 13% | -3.6% | 6 | 48% | 31.9% | 16 | 21% | 25.4% |
| N#Cc1c(-c2ccc(Cl)cc2)c(-c2ccc(Cl)cc2)nn(CCOC(=O)CCC(=O)O)c1=O | 8 | 76% (active) | 89% (active) | -3 | 76% (active) | 88.8% (active) | 22 | 66% | 78.1% (active) | -3 | 86% (active) | 85.2% (active) | 16 | 83% (active) | 84% (active) | 8 | 81% (active) | 87% (active) |
| O=C(Nc1ccccc1-c1nn(C(=S)Nc2ccccc2)c(=S)n(C(=S)Nc2ccccc2)c1=O)C(F)(F)F | 6 | 59% | 47.1% | 2 | 87% (active) | 88.1% (active) | 10 | 77% (active) | 46.5% | 7 | 38% | 17.2% | -41 | 50% | 15.4% | 3 | 88% (active) | 81.5% (active) |
| Cc1c(S(C)=O)[n+](=O)c2ccccc2n1[O-] (stereo unspecified) | 13 | 85% (active) | 32.9% | 0 | 93% (active) | 33.7% | 8 | 92% (active) | 35.9% | 2 | 40% | 7.75% | -2 | 89% (active) | -5.5% | 18 | 96% (active) | 58.6% |
| O=C1C=CC(=O)C(Sc2ccccc2)=C1 | -3 | 98% (active) | 96.8% (active) | 7 | 99% (active) | 98.9% (active) | -4 | 98% (active) | 89.5% (active) | -14 | 93% (active) | 93.3% (active) | -10 | 99% (active) | 94.1% (active) | 24 | 98% (active) | 95.3% (active) |
| O=C1c2ccccc2C(c2ccccc2)(c2ccccc2)N1c1ccccc1 | 3 | 79% (active) | 97% (active) | -1 | 80% (active) | 96.5% (active) | 28 | 90% (active) | 95.6% (active) | 18 | 69% | 91.3% (active) | 5 | 81% (active) | 95.7% (active) | 57 | 89% (active) | 95.6% (active) |
| O=C1c2ccc3ccccc3c2CN2C(=O)CCC12 (stereo unspecified) | 4 | 83% (active) | 25.2% | -11 | 16% | -6.6% | -5 | 28% | 21.7% | 7 | 66% | -4.3% | -5 | 39% | 6.2% | 4 | 43% | 23.5% |
| CS(=O)(=O)OC1COC2C(I)COC12 (stereo unspecified) | -1 | 55% | 7.85% | 3 | 58% | -11.8% | -1 | 83% (active) | 1.85% | 5 | 30% | 13.7% | -1 | 83% (active) | 77.3% (active) | 2 | 84% (active) | 19.9% |
| Nc1nc(-c2ccccc2)c(-c2ccccc2)c(-c2nc(N)nc(-c3ccccc3)c2-c2ccccc2)n1 | 7 | -3% | -4% | 6 | 16% | -6% | -1 | 0% | -16.9% | 21 | 12% | 2.45% | -1 | -9% | -17.1% | -12 | -16% | 7.8% |
| N#CCC1CC(=O)c2[nH]c3ccccc3c2C1 (stereo unspecified) | -157 | -137% | 8.85% | -49 | -54% | 7.7% | -64 | -63% | 10% | -54 | -74% | 28% | -62 | -70% | -15.9% | -123 | -121% | 10.4% |
| CCCCCN(CCCCC)CC(O)c1cc2ccccc2c2ccccc12 (stereo unspecified) | -1 | 98% (active) | 99.3% (active) | 11 | 99% (active) | 99.4% (active) | 18 | 100% (active) | 99.4% (active) | -12 | 98% (active) | 99.2% (active) | -1 | 99% (active) | 99.3% (active) | 27 | 99% (active) | 99.2% (active) |
| O=C1CC(=S)NC(=S)N1 | -2 | -6% | 12.8% | 0 | -1% | -1.7% | -1 | -2% | -15% | -5 | -6% | -26% | -2 | -8% | -10.4% | -3 | -5% | 40.2% |
| COc1cc2c(cc1OC)C(Cl)C(c1ccc(F)cc1)=C2Cl (stereo unspecified) | -23 | 0% | 17.8% | 5 | 3% | 10.4% | -4 | -3% | -5.35% | -3 | 6% | 10.4% | -2 | 4% | 45.2% | 0 | -1% | -3.4% |
| CCN(CC)CCOc1ccc(/C(C#N)=C/c2ccc(C(F)(F)F)cc2)cc1 | 36 | 96% (active) | 75.5% (active) | 34 | 99% (active) | 48.6% | 65 | 98% (active) | 90.5% (active) | 48 | 90% (active) | 69.3% | 54 | 98% (active) | 54.1% | 38 | 99% (active) | 90.8% (active) |
| CCOC(=O)C(C(=O)OCC)C1(c2ccccc2)OC(=O)c2ccccc21 (stereo unspecified) | 0 | 13% | 0.55% | 13 | 27% | 5.3% | -1 | 21% | 52.9% | -1 | 17% | 19.1% | -7 | -6% | 8.8% | -4 | 5% | -8.55% |
| CC(C)CCCCCCCCCCCCC(=O)NCC(=O)NC1C(C)OC(Nc2ncnc3nc[nH]c23)C(O)C1O (stereo unspecified) | 22 | 22% | 29.1% | 54 | 32% | 9.55% | 43 | 45% | 34.5% | 5 | 10% | 2.2% | 58 | 23% | 77.1% (active) | 52 | 35% | 19.4% |
| OC(Cc1ccccc1)(c1ccccc1)C(O)(Cc1ccccc1)c1ccccc1 (stereo unspecified) | 30 | 79% (active) | 85.2% (active) | 20 | 54% | 78.5% (active) | 0 | 52% | 78.4% (active) | 13 | 53% | 85.7% (active) | 15 | 61% | 74.5% (active) | 26 | 76% (active) | 87.2% (active) |
